In all, about 5,500 compounds went through this assay and about 2,000 (36%) were called active. About 18% were inconclusive and are not listed. Cut-off read from the data, not from the text of the source: active = normalized growth mostly below about 0.91 (no sharp cut-off); inconclusive = no clear call, values can overlap the other calls; inactive = mostly above about 0.92. Some of the results follow.
Assay: chemical genetic growth profiling, strain panel (AID 1159580);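 note: tested at 20 µM; growth read once vehicle control cultures reached saturation at 30 °C; 1 = growth at the plate median or of vehicle wells; lower values mean less growth of the strain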
Conditions: growth OD
[1] = S. cerevisiae deletion strains, locus YHR030C, strain SLT2, stronger effect = lower value

Measured: normalized growth

COC(=O)c1cc(OC)c(OC)cc1NS(=O)(=O)c1ccc(C)cc1
inactive: S. cerevisiae deletion strains, locus YAL013W, strain DEP1, stronger effect = lower value 1.01 | S. cerevisiae deletion strains, locus YBR229C, strain ROT2, stronger effect = lower value 0.996 | S. cerevisiae deletion strains, locus YDL101C, strain DUN1, stronger effect = lower value 0.994 | S. cerevisiae deletion strains, locus YDR150W, strain NUM1, stronger effect = lower value 0.933 | S. cerevisiae deletion strains, locus YEL061C, strain CIN8, stronger effect = lower value 1.01 | S. cerevisiae deletion strains, locus YGR078C, strain PAC10, stronger effect = lower value 0.989 | [1] 0.959 | S. cerevisiae deletion strains, locus YHR087W, strain rtc3, stronger effect = lower value 1 | S. cerevisiae deletion strains, locus YJR043C, strain POL32, stronger effect = lower value 0.985 | S. cerevisiae deletion strains, locus YJR075W, strain HOC1, stronger effect = lower value 0.991 | S. cerevisiae deletion strains, locus YKL190W, strain CNB1, stronger effect = lower value 1 | S. cerevisiae deletion strains, locus YLR039C, strain RIC1, stronger effect = lower value 0.961 | S. cerevisiae deletion strains, locus YLR058C, strain SHM2 (second series), stronger effect = lower value 1.01 | S. cerevisiae deletion strains, locus YLR085C, strain ARP6, stronger effect = lower value 1.03 | S. cerevisiae deletion strains, locus YLR262C, strain YPT6, stronger effect = lower value 0.891 | S. cerevisiae deletion strains, locus YML094W, strain GIM5, stronger effect = lower value 1.03 | S. cerevisiae deletion strains, locus YMR219W, strain ESC1, stronger effect = lower value 1 | S. cerevisiae deletion strains, locus YMR263W, strain SAP30, stronger effect = lower value 0.971 | S. cerevisiae deletion strains, locus YMR307W, strain GAS1, stronger effect = lower value 0.959 | S. cerevisiae deletion strains, locus YNL153C, strain GIM3, stronger effect = lower value 0.987 | S. cerevisiae deletion strains, locus YNL298W, strain CLA4 (second series), stronger effect = lower value 0.962 | S. cerevisiae deletion strains, locus YNL322C, strain KRE1, stronger effect = lower value 1 | S. cerevisiae deletion strains, locus YNR030W, strain Alg12, stronger effect = lower value 0.996 | S. cerevisiae deletion strains, locus YPL055C, strain LGE1, stronger effect = lower value 0.894 | S. cerevisiae deletion strains, locus YPL241C, strain CIN2, stronger effect = lower value 1.01 | S. cerevisiae deletion strains, locus YPR135W, strain CTF4, stronger effect = lower value 0.93 | S. cerevisiae strains, strain wild type, stronger effect = lower value 0.99

CCC(COC(=O)c1cc(OC)c(OC)c(OC)c1)(c1ccccc1)N(C)C (configuration not stated)
inactive: S. cerevisiae deletion strains, locus YAL021C, strain ccr4, stronger effect = lower value 0.969 | S. cerevisiae deletion strains, locus YAL026C, strain drs2, stronger effect = lower value 0.994 | S. cerevisiae deletion strains, locus YAL030W, strain snc1, stronger effect = lower value 0.985 | S. cerevisiae deletion strains, locus YBL061C, strain skt5, stronger effect = lower value 0.993 | S. cerevisiae deletion strains, locus YBR009C, strain hhf1, stronger effect = lower value 1.01 | S. cerevisiae deletion strains, locus YBR023C, strain chs3, stronger effect = lower value 0.98 | S. cerevisiae deletion strains, locus YBR171W, strain sec66, stronger effect = lower value 0.961 | S. cerevisiae deletion strains, locus YBR231C, strain swc5, stronger effect = lower value 0.985 | S. cerevisiae deletion strains, locus YBR279W, strain paf1, stronger effect = lower value 0.975 | S. cerevisiae deletion strains, locus YCL011C, strain gbp2, stronger effect = lower value 0.969 | S. cerevisiae deletion strains, locus YCL016C, strain dcc1, stronger effect = lower value 0.99 | S. cerevisiae deletion strains, locus YCL061C, strain MRC1, stronger effect = lower value 0.987 | S. cerevisiae deletion strains, locus YCL069W, strain vba3, stronger effect = lower value 0.988 | S. cerevisiae deletion strains, locus YCR088W, strain abp1, stronger effect = lower value 0.979 | S. cerevisiae deletion strains, locus YDL005C, strain med2, stronger effect = lower value 0.977 | S. cerevisiae deletion strains, locus YDL040C, strain nat1, stronger effect = lower value 0.978 | S. cerevisiae deletion strains, locus YDR001C, strain nth1, stronger effect = lower value 0.974 | S. cerevisiae deletion strains, locus YDR069C, strain doa4, stronger effect = lower value 0.992 | S. cerevisiae deletion strains, locus YDR137W, strain rgp1, stronger effect = lower value 0.925 | S. cerevisiae deletion strains, locus YDR159W, strain sac3, stronger effect = lower value 0.986 | S. cerevisiae deletion strains, locus YDR195W, strain ref2 0.984 | S. cerevisiae deletion strains, locus YDR297W, strain sur2, stronger effect = lower value 0.971 | S. cerevisiae deletion strains, locus YDR334W, strain swr1, stronger effect = lower value 0.938 | S. cerevisiae deletion strains, locus YDR335W, strain msn5, stronger effect = lower value 0.969 | S. cerevisiae deletion strains, locus YDR392W, strain spt3, stronger effect = lower value 0.753 | S. cerevisiae deletion strains, locus YEL003W, strain gim4, stronger effect = lower value 0.967 | S. cerevisiae deletion strains, locus YEL037C, strain rad23, stronger effect = lower value 0.983 | S. cerevisiae deletion strains, locus YEL061C, strain CIN8 (second series), stronger effect = lower value 0.985 | S. cerevisiae deletion strains, locus YER015W, strain faa2, stronger effect = lower value 0.986 | S. cerevisiae deletion strains, locus YER016W, strain bim1, stronger effect = lower value 0.983 | S. cerevisiae deletion strains, locus YER111C, strain swi4, stronger effect = lower value 0.983 | S. cerevisiae deletion strains, locus YER155C, strain BEM2 (second series), stronger effect = lower value 0.97 | S. cerevisiae deletion strains, locus YFR010W, strain ubp6, stronger effect = lower value 0.984 | S. cerevisiae deletion strains, locus YGL167C, strain pmr1, stronger effect = lower value 0.976 | S. cerevisiae deletion strains, locus YGL173C, strain kem1, stronger effect = lower value 0.985 | S. cerevisiae deletion strains, locus YGL227W, strain vid30, stronger effect = lower value 0.99 | S. cerevisiae deletion strains, locus YGL240W, strain doc1, stronger effect = lower value 0.972 | S. cerevisiae deletion strains, locus YGL253W, strain hxk2, stronger effect = lower value 0.994 | S. cerevisiae deletion strains, locus YHR013C, strain ard1, stronger effect = lower value 0.937 | S. cerevisiae deletion strains, locus YHR027C, strain rpn1, stronger effect = lower value 0.969 | [1] 0.976 | S. cerevisiae deletion strains, locus YHR079C, strain IRE1, stronger effect = lower value 0.985 | S. cerevisiae deletion strains, locus YHR142W, strain chs7, stronger effect = lower value 0.952 | S. cerevisiae deletion strains, locus YJL092W, strain hpr5, stronger effect = lower value 0.973 | S. cerevisiae deletion strains, locus YJL095W, strain BCK1 (second series), stronger effect = lower value 0.981 | S. cerevisiae deletion strains, locus YJL095W, strain BCK1, stronger effect = lower value 0.98 | S. cerevisiae deletion strains, locus YJL115W, strain asf1, stronger effect = lower value 0.957 | S. cerevisiae deletion strains, locus YJL129C, strain trk1, stronger effect = lower value 0.938 | S. cerevisiae deletion strains, locus YJL154C, strain vps35, stronger effect = lower value 0.979 | S. cerevisiae deletion strains, locus YJL164C, strain tpk1, stronger effect = lower value 0.966 | S. cerevisiae deletion strains, locus YJL166W, strain qcr8, stronger effect = lower value 0.969 | S. cerevisiae deletion strains, locus YJL187C, strain SWE1, stronger effect = lower value 0.988 | S. cerevisiae deletion strains, locus YJR066W, strain TOR1, stronger effect = lower value 0.924 | S. cerevisiae deletion strains, locus YKL160W, strain elf1, stronger effect = lower value 0.959 | S. cerevisiae deletion strains, locus YKR026C, strain gcn3, stronger effect = lower value 0.983 | S. cerevisiae deletion strains, locus YKR091W, strain srl3, stronger effect = lower value 0.976 | S. cerevisiae deletion strains, locus YLL001W, strain dnm1, stronger effect = lower value 0.985 | S. cerevisiae deletion strains, locus YLL026W, stronger effect = lower value 0.975 | S. cerevisiae deletion strains, locus YLL041C, strain sdh2, stronger effect = lower value 0.964 | S. cerevisiae deletion strains, locus YLR027C, strain aat2, stronger effect = lower value 0.974 | S. cerevisiae deletion strains, locus YLR113W, strain HOG1, stronger effect = lower value 0.995 | S. cerevisiae deletion strains, locus YLR221C, strain rsa3, stronger effect = lower value 0.951 | S. cerevisiae deletion strains, locus YLR258W, strain gsy2, stronger effect = lower value 0.991 | S. cerevisiae deletion strains, locus YLR262C, strain YPT6 (second series), stronger effect = lower value 0.933 | S. cerevisiae deletion strains, locus YLR320W, strain mms22, stronger effect = lower value 0.942 | S. cerevisiae deletion strains, locus YLR342W, strain FKS1, stronger effect = lower value 0.983 | S. cerevisiae deletion strains, locus YLR357W, strain rsc2, stronger effect = lower value 0.966 | S. cerevisiae deletion strains, locus YLR370C, strain arc18, stronger effect = lower value 0.997 | S. cerevisiae deletion strains, locus YLR384C, strain iki3, stronger effect = lower value 0.976 | S. cerevisiae deletion strains, locus YML120C, strain ndi1, stronger effect = lower value 0.957 | S. cerevisiae deletion strains, locus YMR058W, strain fet3, stronger effect = lower value 0.979 | S. cerevisiae deletion strains, locus YMR125W, strain sto1, stronger effect = lower value 0.97 | S. cerevisiae deletion strains, locus YMR129W, stronger effect = lower value 0.978 | S. cerevisiae deletion strains, locus YMR205C, strain PFK2, stronger effect = lower value 1.02 | S. cerevisiae deletion strains, locus YMR231W, strain pep5, stronger effect = lower value 0.999 | S. cerevisiae deletion strains, locus YNL071W, strain lat1, stronger effect = lower value 0.921 | S. cerevisiae deletion strains, locus YNL183C, strain NPR1, stronger effect = lower value 0.939 | S. cerevisiae deletion strains, locus YNL209W, strain ssb2, stronger effect = lower value 0.98 | S. cerevisiae deletion strains, locus YNL248C, strain rpa49, stronger effect = lower value 0.945 | S. cerevisiae deletion strains, locus YNL322C, strain KRE1 (second series), stronger effect = lower value 0.972 | S. cerevisiae deletion strains, locus YNR049C, strain mso1, stronger effect = lower value 0.973 | S. cerevisiae deletion strains, locus YOR001W, strain rrp6, stronger effect = lower value 0.913 | S. cerevisiae deletion strains, locus YOR070C, strain gyp1, stronger effect = lower value 0.978 | S. cerevisiae deletion strains, locus YOR080W, strain dia2, stronger effect = lower value 0.977 | S. cerevisiae deletion strains, locus YOR083W, strain WHI5, stronger effect = lower value 0.952 | S. cerevisiae deletion strains, locus YOR106W, strain vam3, stronger effect = lower value 0.957 | S. cerevisiae deletion strains, locus YOR231W, strain MKK1, stronger effect = lower value 0.988 | S. cerevisiae deletion strains, locus YOR265W, strain rbl2, stronger effect = lower value 0.976 | S. cerevisiae deletion strains, locus YOR270C, strain vph1, stronger effect = lower value 0.955 | S. cerevisiae deletion strains, locus YOR290C, strain snf2, stronger effect = lower value 0.925 | S. cerevisiae deletion strains, locus YPL051W, strain arl3, stronger effect = lower value 0.954 | S. cerevisiae deletion strains, locus YPL078C, strain atp4, stronger effect = lower value 0.946 | S. cerevisiae deletion strains, locus YPL106C, strain sse1, stronger effect = lower value 0.941 | S. cerevisiae deletion strains, locus YPL240C, strain hsp82, stronger effect = lower value 0.961 | S. cerevisiae deletion strains, locus YPL256C, strain CLN2, stronger effect = lower value 0.966
